Assay results published in PubChem BioAssay (NCATS).
Inconclusive results are not listed. Active and inactive are the calls of the source. Calls follow the shape of the dose curve; as a rule, active = well fitted inhibition curve with a large enough effect; inconclusive = small, poorly fitted or top-dose-only effect; inactive = flat fitted curve, though single readings scatter.

target: Tyrosyl-DNA phosphodiesterase 1 (Homo sapiens) (UniProt Q9NUW8); assay: Confirmation Assay for Inhibitors of Tyrosyl-DNA Phosphodiesterase (TDP1) (AID 489007); settings: recombinant human TDP1 enzymatic activity, dose-response; also: nearly all actives have a fitted effect of over 40% in size
Method in brief: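 Recombinant human Tdp1 (1 nM final), expressed in E. coli, preincubated 15 min with compound. Then 15 nM 5'-biotin/3'-phosphotyrosine-FITC DNA substrate added for 5 min at room temperature. AlphaScreen beads (10 ug/ml) added for 10 min; cleavage gives signal loss.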
Potency is read from the fitted curve at half-maximal effect.

Tyrosyl-DNA phosphodiesterase 1 (Homo sapiens), sequence (Q9NUW8 whole entry, looked up): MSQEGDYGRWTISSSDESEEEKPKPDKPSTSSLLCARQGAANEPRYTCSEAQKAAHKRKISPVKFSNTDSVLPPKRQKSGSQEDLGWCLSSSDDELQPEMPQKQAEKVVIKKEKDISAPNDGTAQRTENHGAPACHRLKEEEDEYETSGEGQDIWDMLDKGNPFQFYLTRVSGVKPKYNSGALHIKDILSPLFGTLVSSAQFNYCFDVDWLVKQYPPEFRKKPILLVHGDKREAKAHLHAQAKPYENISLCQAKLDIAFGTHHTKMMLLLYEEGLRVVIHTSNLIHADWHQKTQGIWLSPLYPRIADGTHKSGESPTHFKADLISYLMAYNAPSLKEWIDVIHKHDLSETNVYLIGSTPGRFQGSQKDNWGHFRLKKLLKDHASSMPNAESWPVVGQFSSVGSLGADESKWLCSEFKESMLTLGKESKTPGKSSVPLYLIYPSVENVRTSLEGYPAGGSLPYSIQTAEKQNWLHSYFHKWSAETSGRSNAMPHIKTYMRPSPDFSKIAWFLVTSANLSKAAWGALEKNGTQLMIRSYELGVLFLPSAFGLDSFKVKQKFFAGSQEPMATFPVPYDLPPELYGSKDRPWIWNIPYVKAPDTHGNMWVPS

Potency, active:
Cc1cccc(N2CCN(S(=O)(=O)c3ccc4[nH]c(=O)c(=O)[nH]c4c3)CC2C)c1 (centres undefined) 39.8 µM
c1ccc(N2N=C(c3cccs3)CC2c2ccco2)cc1 (centres undefined) 112 µM
Cc1nn(-c2ccccc2)c(C)c1S(=O)(=O)O 25.1 µM
CSc1ccccc1NC(=O)c1noc2c1CCC2 126 µM
CCCCNC(=O)COC(=O)c1ccc(Cl)c(S(=O)(=O)N2CCCC2)c1 100 µM
Cc1ccc(CNC(=O)CCS(=O)(=O)c2ccc(Br)cc2)cc1 12.6 µM
COc1ccc(CCNC(=O)c2ccc3nc(-c4ccco4)c(-c4ccco4)nc3c2)cc1OC 10 µM
CCCCC[C@H](O)/C=C/[C@@H]1[C@@H](C/C=C\CCCC(=O)OC)[C@@H](O)C[C@H]1O 25.1 µM
O=C1CN(C(=O)/C=C/c2ccco2)c2ccccc2N1 44.7 µM
COc1ccc(CCN2C(=O)C3C4CC(C5C(C(N)=O)=NOC45)C3C2=O)cc1OC (centres undefined) 112 µM
CC1=NN(c2ccc(Cl)c(C(=O)O)c2)C(=O)/C1=C\c1ccc(-c2ccc(C(=O)O)cc2)o1 14.1 µM
N#CC(C#N)=Cc1cccn1-c1ccc(C(=O)O)cc1 3.98 µM
C=CCCN(Cc1ccccc1)S(=O)(=O)c1ccccc1Br 56.2 µM
O=C(O)c1ccc2ncsc2c1 39.8 µM
O=C(O)Cc1ccc(NC(=O)C2CC=CCC2C(=O)O)cc1 (centres undefined) 14.1 µM
Cc1nn(Cc2ccc(F)cc2)c(C)c1NC(=O)c1cc2ncc(Br)cn2n1 44.7 µM
O=C(NN1C(=O)C2CC=C(Cl)CC2C1=O)c1ccncc1 (centres undefined) 31.6 µM
CCOC(=O)c1sc(NC(=O)C2CC=CCC2C(=O)O)nc1C (centres undefined) 39.8 µM
NC(=O)c1oc2ccccc2c1NC(=O)c1nc2ccccc2s1 15.8 µM
Cc1cc(C)c(C#N)c(SCc2ccccc2)n1 112 µM
Cc1c(-c2ccc(Cl)cc2)oc(=O)c2c(N)n(-c3ccccc3)nc12 25.1 µM
O=C(O)C1Cc2ccccc2CN1C(=O)COc1ccc(Br)cc1 (centres undefined) 15.8 µM
Cc1ccc(S(=O)(=O)N2CCCN(c3nc4cc(C)ccc4cc3C#N)CC2)cc1 39.8 µM
Cc1ccc(CN2C(=O)N/C(=C\c3ccc(-c4ccc(C(=O)O)cc4C)o3)C2=O)cc1 7.94 µM
Cc1ccnc(NS(=O)(=O)c2ccc(NC(=O)C3C4C=CC(C4)C3C(=O)O)cc2)n1 (centres undefined) 35.5 µM
O=C(O)c1cc(-c2ccc(/C=C3\NC(=O)N(c4ccccc4)C3=O)o2)ccc1Cl 7.08 µM
Clc1ccc(N2N=C(c3cccs3)CC2c2ccco2)cc1 (centres undefined) 11.2 µM
O=C(O)c1ccc(CSc2n[nH]c(-c3ccco3)n2)cc1 39.8 µM
O=C1C2C3C=CC(C3)C2C(=O)N1c1ncn[nH]1 (centres undefined) 31.6 µM
O=C(CSc1nnc(SCc2ccc(Cl)cc2)s1)N/N=C/c1c[nH]c2ccccc12 5.01 µM
Cc1ccc(-c2nc3c(c(SCC(=O)Nc4cccc(C(=O)O)c4)n2)Cc2cccc(C)c2O3)cc1 4.08 µM
Cc1nc(S/C(=C/c2ccc(OCc3ccc(C(=O)O)cc3)cc2)C(=O)O)n[nH]1 35.5 µM
Cc1cc(N2C(=O)C3C4C=CC(C4)C3C2=O)ccc1NC(=O)c1cccs1 (centres undefined) 70.8 µM
O=C(O)C1C2C=CC(CC2)C1C(=O)O (centres undefined) 7.94 µM
CCCCC(=O)Nc1ccc(C(=O)NNC(=O)CCc2ccccc2)cc1 100 µM
Cc1ccc2cc(C)c3nnc(SCC(=O)NCc4ccco4)n3c2c1 35.5 µM
Cc1nc2ccc(C(=O)O)cc2c2c1CC(C)S2 (centres undefined) 31.6 µM
COc1ccc2cc3cc(C(=O)NCc4cccs4)oc3nc2c1 25.1 µM
CC1(C)OC(=O)C(=Cc2ccc(-c3ccc(Cl)c(C(=O)O)c3)o2)C(=O)O1 14.1 µM
